Laboratory results from PubChem BioAssay (Tox21).
Several values for one entry are separate records, joined by “and”; a condition that tells them apart may be missing. Equal values may be shown once. Results filed as inconclusive are left out. A call without a number means that no potency is given here. Activity calls are given as the source filed them. Unless noted, calls come from the whole dose curve; as a rule, active = well fitted curve in the direction sought with a large enough effect in the repeat runs; inconclusive = weak or mixed curves; inactive = no such curve, though single readings can be large; an effect the other way counts as inactive or inconclusive.

Tests used:
[1] = qHTS assay for small molecules that induce genotoxicity in human embryonic kidney cells expressing luciferase-tagged ATAD5 (AID 651632); note: nearly all actives have a fitted effect of over 15% in size
Summary of the method: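 Reporter cells (HEK293T) express luciferase-tagged ATAD5, a protein that accumulates after DNA damage. Treat 16 hr at 37C/5% CO2, add Amplite, wait 30 min at RT, and read luminescence.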

[2] = qHTS assay for small molecules that induce genotoxicity in human embryonic kidney cells expressing luciferase-tagged ATAD5 - cell viability (AID 651634; calls by dose curve; note: nearly all actives have a fitted effect of over 25% in size; note: potency is the fitted concentration of half-maximal effect)
Summary of the method: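 Seeding of 2,000 HEK293T ATAD5-luciferase cells per well preceded pin-tool compound transfer. Plates sat 15.5 hr at 37C under 5% CO2, then fluorescence was read after 30 min with CellTiter-Fluor.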

[3] = qHTS assay to test for compound auto fluorescence at 535 nm (green) in HepG2 cells (AID 720675)
[4] = qHTS assay to test for compound auto fluorescence at 590 nm (red) in HEK293 cells (AID 720679)
Summary of the method: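 We plated HEK293 cells in 10% dialyzed FBS medium, let them adhere for 4-5 hr, then added 23 nL compound. Overnight at 37C and 5% CO2 preceded fluorescence measurement at 540/590nm.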

[5] = qHTS assay to test for compound auto fluorescence at 535 nm (green) in HEK293 cells (AID 720680)
[6] = qHTS assay to test for compound auto fluorescence at 460 nm (blue) in HEK293 cell free culture (AID 720681)
Summary of the method: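 Compounds were added to cell-free DMEM with 10% FBS and fluorescence read directly. The blue channel used 405 nm excitation and 460 nm emission, with triamterene as the reference fluorophore.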

[7] = qHTS assay to test for compound auto fluorescence at 535 nm (green) in HEK293 cell free culture (AID 720682)
Summary of the method: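 DMEM + 10% FBS, cell-free; cpd or DMSO pinned in; Ex485/Em535 read; output as fluorescein-equivalent signal.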

[8] = qHTS assay to test for compound auto fluorescence at 590 nm (red) in HepG2 cell free culture (AID 720684)
Summary of the method: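 Compounds are added to culture medium (MEM, 10% FBS) lacking cells, then fluorescence is read at excitation 540 nm, emission 590 nm, with Rose Bengal sodium as the equivalency standard.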

[9] = qHTS assay to test for compound auto fluorescence at 460 nm (blue) in HepG2 cell free culture (AID 720685)
Summary of the method: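 Compound (23 nL) or DMSO pinned into cell-free MEM with 10% FBS; blue fluorescence read at 405/460 nm excitation/emission, expressed as auto-fluorescence equivalency to triamterene.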

[10] = qHTS assay to test for compound auto fluorescence at 535 nm (green) in HepG2 cell free culture (AID 720686)
[11] = qHTS assay to test for compound auto fluorescence at 460 nm (blue) in HepG2 cells (AID 720687)
Summary of the method: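 HepG2 cells in MEM with 10% FBS, attached overnight at 37 C, were exposed to compound or DMSO for 1 hr at 37 C, 5% CO2. Blue fluorescence was read at 405/460 nm, with triamterene as reference fluorophore.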

[12] = qHTS assay for identifying genotoxic compounds that show differential cytotoxicity against isogenic chicken DT40 cell lines with known DNA damage response pathways - Rad54/Ku70 mutant cell line (AID 743015); note: nearly all actives have a fitted effect of over 60% in size; note: potency is the fitted concentration of half-maximal effect
[13] = qHTS assay to identify small molecule antagonists of the thyroid receptor (TR) signaling pathway - cell viability counter screen (AID 743064); note: nearly all actives have a fitted effect of over 50% in size; note: potency is the fitted concentration of half-maximal effect
Summary of the method: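 Viability of T3-stimulated (1 nM final) GH3.TRE-Luc cells is measured by CellTiter-Fluor fluorescence after 23.5 h compound exposure at 37 °C plus 30 min reagent incubation.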

[14] = qHTS assay to identify small molecule antagonists of the thyroid receptor (TR) signaling pathway (AID 743065); note: nearly all actives have a fitted effect of over 55% in size; note: potency is the fitted concentration of half-maximal effect
Summary of the method: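 GH3.TRE-Luc rat pituitary cells (two TREs driving luciferase) were dosed with compound, then stimulated with 1 nM T3 (final) for 23.5 h at 37 C. ONE-Glo luminescence was the read-out, with CellTiter-Fluor fluorescence as the cytotoxicity counter-screen.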

[15] = test system: thyroid hormone receptor (rat, GH3 cells); assay: qHTS assay to identify small molecule agonists of the thyroid receptor (TR) signaling pathway (AID 743066; calls by dose curve)
[16] = qHTS assay to identify small molecule antagonists of the estrogen receptor alpha (ER-alpha) signaling pathway - cell viability counter screen (AID 743074; calls by dose curve;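 note: HEK293 cells carrying ER-alpha-UAS-bla reporter stimulated with 17beta-estradiol; nearly all actives have a fitted effect of over 45% in size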)
Aromatase (Homo sapiens) = Aromatase (Homo sapiens) (UniProt P11511); assay: qHTS assay to identify aromatase inhibitors (AID 743083); note: series mostly up to about 70 µM; nearly all actives have a fitted effect of over 55% in size
[17] = qHTS assay to identify aromatase inhibitors - cell viability counter screen (AID 743084);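 note: cells stimulated with testosterone during compound exposure; nearly all actives have a fitted effect of over 55% in size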
[18] = biological target: Aryl hydrocarbon receptor (Homo sapiens) (UniProt P35869); assay: qHTS assay to identify small molecule that activate the aryl hydrocarbon receptor (AhR) signaling pathway (AID 743085); note: nearly all actives have a fitted effect of over 15% in size; note: potency is the fitted concentration of half-maximal effect
Summary of the method: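 A multiplexed format paired cell viability (CellTiter-Fluor fluorescence) with AhR-dependent luciferase output (ONE-Glo luminescence) in the same wells of HepG2 DRE-luc cells after 24 h compound exposure at 37C.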

[19] = qHTS assay to identify small molecule that activate the aryl hydrocarbon receptor (AhR) signaling pathway - cell viability counter screen (AID 743086); note: nearly all actives have a fitted effect of over 45% in size; note: potency is the fitted concentration of half-maximal effect
Summary of the method: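 HepG2-AhR-luc (HG2L7.5c1) cells, 4000/well, treated 24 h at 37 C with compound; viability measured as CellTiter-Fluor fluorescence after 30 min in the same wells as the luciferase read.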

Aromatase (Homo sapiens), sequence (P11511 whole entry, looked up): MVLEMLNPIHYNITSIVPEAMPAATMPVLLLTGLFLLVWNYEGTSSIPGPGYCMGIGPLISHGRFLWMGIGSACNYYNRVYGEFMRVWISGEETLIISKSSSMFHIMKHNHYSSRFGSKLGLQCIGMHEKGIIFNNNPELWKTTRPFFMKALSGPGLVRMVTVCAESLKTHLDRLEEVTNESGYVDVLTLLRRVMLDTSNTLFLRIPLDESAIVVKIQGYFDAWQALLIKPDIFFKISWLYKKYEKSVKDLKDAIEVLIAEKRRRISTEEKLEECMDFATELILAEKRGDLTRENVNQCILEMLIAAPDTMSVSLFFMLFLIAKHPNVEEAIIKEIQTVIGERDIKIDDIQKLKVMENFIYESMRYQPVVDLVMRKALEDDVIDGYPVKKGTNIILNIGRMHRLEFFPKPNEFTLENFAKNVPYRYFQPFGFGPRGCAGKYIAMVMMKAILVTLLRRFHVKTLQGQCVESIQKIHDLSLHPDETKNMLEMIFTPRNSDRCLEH
Aryl hydrocarbon receptor (Homo sapiens), sequence (P35869 whole entry, looked up): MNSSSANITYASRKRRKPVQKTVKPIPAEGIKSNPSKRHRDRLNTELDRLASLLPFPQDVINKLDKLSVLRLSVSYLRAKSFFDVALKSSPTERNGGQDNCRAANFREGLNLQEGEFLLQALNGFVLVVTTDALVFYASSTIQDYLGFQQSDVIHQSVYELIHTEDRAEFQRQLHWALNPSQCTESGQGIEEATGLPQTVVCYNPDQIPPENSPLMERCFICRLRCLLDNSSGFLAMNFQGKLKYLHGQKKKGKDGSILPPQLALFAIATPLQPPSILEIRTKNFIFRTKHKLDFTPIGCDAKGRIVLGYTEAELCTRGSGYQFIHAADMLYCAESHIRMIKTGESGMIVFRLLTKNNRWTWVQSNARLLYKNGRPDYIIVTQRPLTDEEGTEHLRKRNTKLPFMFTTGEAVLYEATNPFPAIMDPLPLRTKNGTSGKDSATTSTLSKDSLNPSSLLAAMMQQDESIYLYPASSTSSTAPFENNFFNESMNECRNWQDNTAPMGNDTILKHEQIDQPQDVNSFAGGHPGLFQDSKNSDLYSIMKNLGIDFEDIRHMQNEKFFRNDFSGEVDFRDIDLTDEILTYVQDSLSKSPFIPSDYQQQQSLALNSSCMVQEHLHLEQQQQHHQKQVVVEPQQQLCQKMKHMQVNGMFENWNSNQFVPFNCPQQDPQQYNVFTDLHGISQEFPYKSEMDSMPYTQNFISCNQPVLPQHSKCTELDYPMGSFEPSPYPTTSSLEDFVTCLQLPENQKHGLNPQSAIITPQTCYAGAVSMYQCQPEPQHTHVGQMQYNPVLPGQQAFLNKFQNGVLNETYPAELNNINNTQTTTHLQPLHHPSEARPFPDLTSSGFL

Compound	Potency [1]	Potency [2]	Potency [3]	outcome [4]	Potency [5]	Potency [6]	Potency [7]	outcome [8]	Potency [9]	Potency [10]	Potency [11]	Potency [12]	Potency [13]	Potency [14]	Potency [15]	Potency [16]	Potency (Aromatase (Homo sapiens))	Potency [17]	Potency [18]	Potency [19]
C=CCC1(C(C)CCC)C(=O)N=C(S)NC1=O (stereo unspecified)	inactive	inactive	inactive	inactive	inactive	inactive	inactive	inactive	inactive	inactive	inactive	inactive	inactive	inactive	inactive	inactive	inactive	inactive	inactive	inactive
C/C(=C\c1csc(C)n1)[C@@H]1C[C@@H]2O[C@]2(C)CCC[C@H](C)[C@H](O)[C@@H](C)C(=O)C(C)(C)[C@@H](O)CC(=O)O1	inactive		inactive	inactive		inactive	inactive	inactive	inactive	inactive	inactive	0.0038 µM (active)	0.0038 µM (active)	0.0106 µM (active)	inactive		inactive	inactive	inactive	inactive
O=C1CN(O)C(c2ccccc2)=c2cc(Cl)ccc2=N1	inactive	inactive	inactive	inactive	inactive	inactive	inactive	inactive	inactive	inactive	inactive	inactive	inactive	inactive	inactive	inactive	inactive	inactive	inactive	inactive
CN1[C@@H]2CC[C@H]1CC(OC1c3ccccc3CCc3ccccc31)C2 (stereo partly specified)	inactive	inactive	inactive	inactive	inactive	inactive	inactive	inactive	inactive	inactive	inactive	11.4 µM (active)	2.85 µM (active)	5.07 µM (active)	inactive	inactive	inactive	inactive	inactive	inactive
F/C(COc1ccc2c(c1)[nH]c1ccccc12)=C1/CN2CCC1CC2	inactive	inactive	inactive	inactive	inactive	inactive	inactive	inactive	inactive	inactive	inactive	7.5 µM (active)	7.5 µM (active)	8.41 µM (active)					10.6 µM (active)	21.1 µM (active)
CC(C)[C@@]1(NC(=O)[C@@H]2C[C@@H]3c4cccc5[nH]cc(c45)C[C@H]3N(C)C2)O[C@@]2(O)[C@@H]3CCCN3C(=O)[C@H](Cc3ccccc3)N2C1=O	inactive		inactive	inactive		inactive	inactive	inactive	inactive	inactive	inactive	23.7 µM (active) and 26.6 µM (active)	23.7 µM (active) and 21.1 µM (active)	23.7 µM (active) and 26.6 µM (active)	inactive	inactive	inactive	inactive	inactive	
C[C@]12CC[C@H]3[C@@H](CCC4=CC(=O)CC[C@@]43C)[C@@H]1CC[C@H]2O	inactive	inactive	inactive	inactive	inactive	inactive	inactive	inactive	inactive	inactive	inactive	29.8 µM (active)			inactive	inactive	inactive	inactive	inactive	inactive
Cc1ccccc1-n1c(CF)nc2ccc(N)cc2c1=O	inactive	inactive	inactive	inactive	inactive	inactive	inactive	inactive	inactive	inactive	inactive		inactive	inactive	inactive	inactive	inactive	inactive	29.8 µM (active)	inactive
CCCCNCC(O)c1ccc(O)cc1 (stereo unspecified)	inactive	inactive	inactive	inactive	inactive	inactive	inactive	inactive	inactive	inactive	inactive	inactive	inactive	inactive	inactive	inactive				inactive
O[C@H]1[C@H]2[C@H](O)CCCN2C[C@H]1O	inactive	inactive	inactive	inactive	inactive	inactive	inactive	inactive	inactive	inactive	inactive	inactive	inactive	inactive	inactive	inactive	inactive	inactive	inactive	inactive
C[C@]12CC[C@H]3[C@@H](CCC4=C(O)C(=O)CC[C@@H]43)[C@@H]1CC[C@@H]2OC(=O)CCC1CCCC1	inactive	inactive	inactive	inactive	inactive	inactive	inactive	inactive	inactive	inactive	inactive	inactive	inactive	inactive	inactive	inactive	inactive	inactive	inactive	inactive
CCN(CC)CCO[C@H]1CC[C@@]2(C)C(=CC[C@@H]3[C@@H]2CC[C@]2(C)C(=O)CC[C@@H]32)C1	inactive	inactive	inactive	inactive	inactive	inactive	inactive	inactive	inactive	inactive	inactive	1.33 µM (active)	inactive	21.1 µM (active)	inactive		inactive	inactive	inactive	inactive
CCC(C)(S(=O)(=O)CC)S(=O)(=O)CC	inactive	inactive	inactive	inactive		inactive	inactive	inactive	inactive	inactive	inactive	inactive	inactive	inactive	inactive	inactive	inactive	inactive	inactive	inactive
C[C@]12C[C@H]3S[C@H]3C[C@@H]1CC[C@@H]1[C@@H]2CC[C@]2(C)[C@@H](O)CC[C@@H]12	inactive	inactive	inactive	inactive	inactive	inactive	inactive	inactive	inactive	inactive	inactive		inactive	inactive	inactive	inactive	inactive	inactive	inactive	inactive
C[C@]12CC[C@H]3[C@@H](CCC4=C(Cl)C(=O)CC[C@@]43C)[C@@H]1CC[C@@H]2O	inactive	inactive	inactive	inactive	inactive	inactive	inactive	inactive	inactive	inactive	inactive	23.7 µM (active)	inactive	13.3 µM (active)	inactive	inactive	inactive	inactive	inactive	inactive
CO[C@H]1[C@@H](O)C[C@H](O[C@H]2[C@@H](O)C[C@H](O[C@H]3[C@@H](O)C[C@H](O[C@H]4CC[C@@]5(C)[C@H](CC[C@@H]6[C@@H]5C[C@@H](O)[C@]5(C)[C@@H](C7=CC(=O)OC7)CC[C@]65O)C4)O[C@@H]3C)O[C@@H]2C)O[C@@H]1C	inactive	0.0944 µM (active)	inactive	inactive	inactive	inactive	inactive	inactive	inactive	inactive	inactive	0.668 µM (active)	inactive	inactive	inactive		inactive	inactive	inactive	
CC(=O)O[C@H]1C[C@H](O[C@H]2[C@@H](O)C[C@H](O[C@H]3[C@@H](O)C[C@H](O[C@H]4CC[C@@]5(C)[C@H](CC[C@@H]6[C@@H]5C[C@@H](O)[C@]5(C)[C@@H](C7=CC(=O)OC7)CC[C@]65O)C4)O[C@@H]3C)O[C@@H]2C)O[C@H](C)[C@H]1O[C@@H]1O[C@H](CO)[C@@H](O)[C@H](O)[C@H]1O	inactive	0.168 µM (active)	inactive	inactive	inactive	inactive	inactive	inactive	inactive	inactive	inactive	0.668 µM (active)	inactive	inactive	inactive		inactive	inactive		inactive
CC(=O)[C@H]1CC[C@H]2[C@@H]3CC[C@@H]4C[C@H](O)CC[C@]4(C)[C@H]3CC[C@]12C	inactive	inactive	inactive	inactive	inactive	inactive	inactive	inactive	inactive	inactive	inactive	inactive		13.3 µM (active)	inactive	inactive	inactive	inactive	inactive	inactive
NCC[C@H](O)C(=O)N[C@@H]1C[C@H](N)[C@@H](O[C@H]2O[C@H](CN)[C@@H](O)[C@H](O)[C@H]2N)[C@H](O[C@@H]2O[C@H](CO)[C@@H](O)[C@H]2O)[C@H]1O	inactive	inactive	inactive	inactive	inactive	inactive	inactive	inactive	inactive	inactive	inactive	inactive	inactive	inactive	inactive	inactive	inactive	inactive	inactive	inactive
